# Reference: PubChem BioAssay AID652062 (Broad Institute, 2013)
# Among all 1,400 compounds or so, about 1,100 (79%) were called active.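 Rule for the calls: active = fitted half-maximal concentration of a falling signal no higher than twice the top valid dose in every test run; inconclusive = runs disagree, or flat partial inhibition, or poor fit; inactive = every run inactive: flat, wrong direction, or potency beyond limit.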 So high a share suggests a set chosen from earlier hits. Only a sample is shown. Measured potencies and affinities stand elsewhere.
# Assay: inhibitors of clade B AD8 Env fusion, dose response, cell-based, cherry-pick (AID 652062)
# Details: HeLa-AD8 Env / CEM-CCR5 cell fusion, luciferase; at 35 µM (top of the series) unless noted
row,SMILES,"activity change, negative = inhibition"
1,O=C(CCNC(=O)c1ccc(Br)cc1)NNC(=O)COc1ccccc1F,9.15%
2,Nc1nonc1C(=O)NCCNCc1c(OCc2ccccc2F)ccc2ccccc12,10.1%
3,O=C(Nc1cc(Cl)cc(Cl)c1)C(c1ccccc1)N1CCCCC1 (configuration not stated),-7.46%
4,C[C@H]1CN([C@@H](C)CO)C(=O)c2ccccc2-c2ccccc2CO[C@H]1CN(C)S(=O)(=O)c1ccccc1C#N,30.6%
5,CCN1CCN(S(=O)(=O)c2ccc(Cl)c(C(=O)Nc3ccccc3N3CCCC3)c2)CC1,48.8%
6,CO[C@@H]1CN(C)C(=O)c2cc(NC(=O)Nc3ccc(Cl)cc3)ccc2OC[C@H](C)N(C)C[C@H]1C,-19.7%
7,C[C@@H]1CN([C@H](C)CO)C(=O)c2cc(C#Cc3ccncc3)cnc2O[C@@H]1CN(C)S(=O)(=O)c1ccccc1F,-27%
8,C[C@H](CO)N1C[C@H](C)[C@H](CN(C)S(=O)(=O)c2ccc(C#N)cc2)Oc2ncc(/C=C/c3ccccc3)cc2C1=O,16.9% [at 16 µM]
9,S=c1nc[nH]c2c1[nH]c1ccc(Cl)cc12,149%
10,N#Cc1ccc(CSc2nnc(COc3ccccc3)n2-c2ccccc2)cc1,7.17%
11,C[C@H]1CN([C@@H](C)CO)C(=O)c2cc(NS(=O)(=O)c3ccc(F)cc3)ccc2O[C@H]1CN(C)S(=O)(=O)c1ccc(F)cc1,7.89%
12,CCCNC(=O)C[C@H]1C[C@H]2c3cc(NC(=O)Cc4ccncc4)ccc3O[C@H]2[C@H](CO)O1,-15.2%
13,CCCNC(=O)C[C@@H]1C[C@@H]2c3cc(NC(=O)CN(C)C)ccc3O[C@@H]2[C@H](CO)O1,48.2%
14,CCCNC(=O)C[C@H]1C[C@H]2c3cc(NC(=O)CN(C)C)ccc3O[C@H]2[C@H](CO)O1,-19.9% [at 16 µM]
15,CCCNC(=O)C[C@@H]1C[C@@H]2c3cc(NC(=O)Cc4ccncc4)ccc3O[C@@H]2[C@H](CO)O1,-27.5%
16,C[C@H]1CN([C@@H](C)CO)C(=O)Cc2cc(N(C)C)ccc2O[C@H]1CN(C)CC1CC1,11.8%
17,C[C@H](CO)N1C[C@H](C)[C@@H](CN(C)CC2CC2)Oc2ccc(NS(C)(=O)=O)cc2CC1=O,4.33%
18,C[C@@H]1CN([C@@H](C)CO)C(=O)Cc2cc(NC(=O)c3ccncc3)ccc2O[C@H]1CN(C)Cc1ccc(Cl)c(Cl)c1,-39.7%
19,Nc1ccc(S(=O)(=O)c2ccc(N3CCOCC3)c(N)c2)cc1,-17.7%
20,COc1ccccc1-c1ccc2c(c1)O[C@H](CN(C)S(=O)(=O)c1ccccc1)[C@H](C)CN([C@H](C)CO)S2(=O)=O,18.5%
21,Cc1ccc(S(=O)(=O)N(C)C[C@H]2Oc3cc(-c4cccc(F)c4)ccc3S(=O)(=O)N([C@H](C)CO)C[C@H]2C)cc1,-33.7%
22,COc1ccc2c3c(n(C)c2c1)[C@@H](CO)N(C(=O)C1CCOCC1)CC31CCN(Cc2cccc(F)c2)CC1,-3.19%
23,COc1ccc2c3c(n(C)c2c1)[C@@H](CO)N(C(=O)Nc1ccc(F)cc1)CC31CCN(Cc2cccc(F)c2)CC1,-2.46%
24,COc1ccc2c3c([nH]c2c1)[C@H](CO)N(C(=O)Nc1cccc(F)c1)CC31CCN(S(=O)(=O)c2ccccc2)CC1,-57.4%
25,COc1ccc2c3c([nH]c2c1)[C@@H](CO)N(C(=O)Nc1cccc(F)c1)CC31CCN(S(=O)(=O)c2ccccc2)CC1,-99.7%
26,CC1(C(=O)NCc2ccc3c(c2)OCO3)CCN1Cc1csc2ccccc12 (configuration not stated),-11%

row,SMILES,"activity change, negative = inhibition"
1,CCNC1CCC(Nc2ccnc3cc(Cl)ccc23)CC1 (configuration not stated),-25.4%
2,CCCCCCc1nc2ccccc2c(=O)n1NC(=O)c1c(O)c2c(n(CC(C)C)c1=O)CCCC2,-7.39%
3,COc1ccc(-c2nn(C)c(=O)c3ccccc23)cc1NC(=O)COc1ccccc1,-10.9%
4,COc1ccc(OCC(=O)Nc2cc(-c3nn(C)c(=O)c4ccccc34)ccc2OC)cc1,-23.3%
5,CN(C)C(=O)C[C@@H]1C[C@@H]2c3cc(NS(=O)(=O)c4ccc(F)cc4)ccc3O[C@@H]2[C@@H](CO)O1,8.4%
6,CS(=O)(=O)Nc1ccc2c(c1)[C@H]1C[C@H](CC(=O)N3CCc4ccccc4C3)O[C@H](CO)[C@H]1O2,-8.56%
7,CS(=O)(=O)Nc1ccc2c(c1)[C@H]1C[C@@H](CC(=O)NCCN3CCCCC3)O[C@@H](CO)[C@H]1O2,21%
8,CN(C)C(=O)C[C@H]1C[C@@H]2c3cc(NS(=O)(=O)c4ccc(F)cc4)ccc3O[C@@H]2[C@@H](CO)O1,-6.58%
9,CS(=O)(=O)Nc1ccc2c(c1)[C@@H]1C[C@@H](CC(=O)N3CCc4ccccc4C3)O[C@H](CO)[C@@H]1O2,41.9%
10,O=C(C[C@@H]1C[C@H]2c3cc(NC(=O)Nc4ccc(F)cc4)ccc3O[C@H]2[C@H](CO)O1)NCC1CC1,49.9%
11,O=C(C[C@H]1C[C@@H]2c3cc(NC(=O)Nc4ccc(F)cc4)ccc3O[C@@H]2[C@@H](CO)O1)NCC1CC1,-36.8%
12,COc1cccc(S(=O)(=O)Nc2ccc3c(c2)[C@H]2C[C@H](CC(=O)NCc4ccc(Cl)cc4)O[C@@H](CO)[C@H]2O3)c1,0.353%
13,O=C(Nc1ccc(F)cc1)Nc1ccc2c(c1)[C@@H]1C[C@H](CC(=O)N3CCCCC3)O[C@H](CO)[C@@H]1O2,-21.7%
14,CN1CCN(C(=O)C[C@H]2C[C@@H]3c4cc(NS(C)(=O)=O)ccc4O[C@@H]3[C@H](CO)O2)CC1,-46%
15,O=C(Nc1ccc(F)cc1)Nc1ccc2c(c1)[C@@H]1C[C@H](CC(=O)N3CCCCC3)O[C@@H](CO)[C@@H]1O2,-7.88%
16,CN(C)CC(=O)Nc1ccc2c(c1)[C@H]1C[C@H](CC(=O)NCc3cccc(F)c3)O[C@@H](CO)[C@H]1O2,-1.18%
17,COCCNC(=O)C[C@@H]1C[C@H]2c3cc(N(C)C)ccc3O[C@H]2[C@@H](CO)O1,-37%
18,O=C(C[C@H]1C[C@H]2c3cc(NS(=O)(=O)c4ccc(F)cc4)ccc3O[C@H]2[C@@H](CO)O1)NCc1ccccc1F,28%
19,O=C(C[C@@H]1C[C@@H]2c3cc(NC(=O)C4CCOCC4)ccc3O[C@@H]2[C@H](CO)O1)NCc1ccccc1F,23.2%
20,O=C(C[C@@H]1C[C@H]2c3cc(NC(=O)C4CCOCC4)ccc3O[C@H]2[C@H](CO)O1)NCc1ccccc1F,10.9%
21,O=C(C[C@H]1C[C@@H]2c3cc(NC(=O)C4CCOCC4)ccc3O[C@@H]2[C@@H](CO)O1)NCc1ccccc1F,-7.12%
22,Cc1ccc(S(=O)(=O)N(C)C[C@H]2Oc3cc(C4=CCCC4)ccc3S(=O)(=O)N([C@H](C)CO)C[C@H]2C)cc1,-41.2%
23,COc1ccc(S(=O)(=O)N(C)C[C@H]2Oc3cc(C4=CCCC4)ccc3S(=O)(=O)N([C@@H](C)CO)C[C@H]2C)cc1,5.51%
24,COc1cccc(/C=N/NC(=O)CC2C(=O)NN=C2C)c1O (configuration not stated),-20%
25,COc1ccc(CCCC(=O)NCCc2ccccc2)c(C)c1,7.11%
26,CCCNC(=O)C[C@@H]1C[C@H]2c3cc(NC(=O)Cc4ccncc4)ccc3O[C@H]2[C@@H](CO)O1,10.9% [at 30 µM]

row,SMILES,"activity change, negative = inhibition"
1,CCCNC(=O)C[C@@H]1C[C@@H]2c3cc(NC(=O)Cc4ccncc4)ccc3O[C@@H]2[C@@H](CO)O1,-32.8% [at 30 µM]
2,CCN(CC)S(=O)(=O)c1ccc(NC2c3ccccc3C(=O)N2Cc2ccc3c(c2)OCO3)cc1 (configuration not stated),-25.4%
3,CCOc1ccc(NC2c3ccccc3C(=O)N2Cc2ccco2)cc1 (configuration not stated),51.2%
4,O=C(Nc1cccc(F)c1)c1cc(S(=O)(=O)N2CCC(C(=O)O)CC2)ccc1F,43.8%
5,O=C(Nc1ccc(Cl)cc1)C1CCCN(C2=NS(=O)(=O)c3ccccc32)C1 (configuration not stated),-27% [at 16 µM]
6,C[C@H](CO)N1C[C@H](C)[C@@H](CN(C)C(=O)Nc2cccc3ccccc23)OCCCC[C@H](C)Oc2ccc(N(C)C)cc2C1=O,-37.4%
7,Cc1noc(C)c1NC(=O)N(C)C[C@H]1OCCCC[C@H](C)Oc2ccc(NC(=O)c3ccccc3)cc2C(=O)N([C@H](C)CO)C[C@@H]1C,107%
8,O=C(N/N=C/c1ccc(-n2ccnc2)cc1)c1cccs1,91.2%
9,Clc1ccc2c(c1)C1=C(C(c3ccncc3)O2)C(c2ccc(Br)cc2)n2ncnc2N1 (configuration not stated),285% [at 16 µM]
10,NC(Cc1ccc(F)cc1)c1csc(Nc2ccc(C(F)(F)F)cn2)n1 (configuration not stated),-26.6% [at 16 µM]
11,Cc1cccc(/C=N\Nc2cn[nH]c(=O)c2Cl)c1,183%
12,COc1ccc(OC)c(CN2C(=O)c3ccccc3C2c2nnnn2-c2c(C)cccc2C)c1 (configuration not stated),-4.67%
13,COc1ccc(CCN2C(=O)c3[nH]nc(-c4ccccc4O)c3C2c2cccc(O)c2)cc1OC (configuration not stated),4.61%
14,CN(C(=O)c1cccc(NC(=O)Cc2cccc(NC(=O)C3CCCN(C(=O)C4CCC4)C3)c2)c1)C1CCC1 (configuration not stated),49.5%
15,COc1ccc(-c2nnc(Nc3nc4c(OC)cccc4s3)o2)cc1,-27.2%
16,O=C(CCN1CCCCC1)N[C@@H]1CC[C@@H](CCn2cc(-c3ccccc3)nn2)O[C@@H]1CO,-17.1%
17,O=C(Cc1ccncc1)N[C@H]1CC[C@@H](CCn2cc(-c3ccccc3F)nn2)O[C@@H]1CO,-16.3%
18,O=C(Nc1cccc(F)c1)N[C@@H]1CC[C@H](CCNS(=O)(=O)c2cccc(Cl)c2)O[C@H]1CO,101%
19,O=C(CCN1CCCCC1)N[C@H]1CC[C@H](CCn2cc(-c3ccccc3)nn2)O[C@@H]1CO,-27.5%
20,COc1ccccc1S(=O)(=O)n1cc(Cc2ccccc2)c(N)n1,-17%
21,O=C(C[C@@H]1CC[C@@H](NC(=O)c2ccncc2)[C@H](CO)O1)NCCc1ccncc1,38.7%
22,COc1ccc(Nc2cc(C)nc(NCc3ccccc3)n2)cc1,-69.2%
23,C[C@@H]1CN([C@@H](C)CO)C(=O)c2cccc(NC(=O)c3cnccn3)c2O[C@H]1CN(C)Cc1ccc(Cl)c(Cl)c1,142% [at 16 µM]
24,C[C@@H]1CN([C@H](C)CO)C(=O)c2cccc(NC(=O)c3ccncc3)c2O[C@@H]1CN(C)Cc1ccc(C(=O)O)cc1,3.82%
25,C[C@@H]1CN([C@@H](C)CO)C(=O)c2cccc(NC(=O)c3ccc(-c4nccs4)cc3)c2O[C@H]1CN(C)CC1CC1,28.5%
